# High-throughput results: PubChem, National Center for Advancing Translational Sciences (NCATS)
# Compounds with a hit are over-represented: about 4.6% of the library has one in this group of screens.
# D1 PAM = Potentiators of Human D1 Dopamine Receptor: qHTS; actives 0.036% (n = 360,000); HEK293 TREx D1 cells, calcium flux, dopamine EC20 potentiation; D(1A) dopamine receptor (Homo sapiens), P21728; potentiation, % at 10 µM; AID 504651, 2011; in the data active = potentiation above about 30%
# Target sequence (P21728 whole entry, looked up): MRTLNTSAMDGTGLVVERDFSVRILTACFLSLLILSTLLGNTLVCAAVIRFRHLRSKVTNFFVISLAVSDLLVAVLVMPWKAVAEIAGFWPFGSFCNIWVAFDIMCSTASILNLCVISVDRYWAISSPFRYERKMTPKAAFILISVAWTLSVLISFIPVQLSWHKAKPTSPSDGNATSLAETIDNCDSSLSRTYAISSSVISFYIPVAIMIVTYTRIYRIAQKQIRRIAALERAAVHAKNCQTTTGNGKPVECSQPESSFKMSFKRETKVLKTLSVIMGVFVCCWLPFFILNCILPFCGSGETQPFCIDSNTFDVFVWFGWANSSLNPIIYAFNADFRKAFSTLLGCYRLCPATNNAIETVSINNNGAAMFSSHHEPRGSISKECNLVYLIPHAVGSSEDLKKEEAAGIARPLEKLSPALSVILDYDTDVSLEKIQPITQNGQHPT
# TRHR enhancer = qHTS for Small Molecule Agonists and Allosteric Enhancers of Human TRH Receptor: Primary Screen for Enhancers; enhancement, % at 2 µM; TRHR cells, fluo-8 calcium fluorescence, EC20 TRH enhancement; actives 0.66% (n = 360,000); AID 493056, 2011; in the data active = enhancement above about 30%
#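 TRHR-expressing cells loaded with fluo-8 calcium dye were read kinetically (ex 480/em 530) during compound addition, then stimulated with an EC20 of TRH (10 nM final). Enhancement of the Gq-mediated intracellular calcium response was scored.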
# TRHR agonist = qHTS for Small Molecule Agonists and Allosteric Enhancers of Human TRH Receptor: Primary Screen for Agonists. Thyrotropin-releasing hormone receptor (Homo sapiens), P34981. TRHR cells, calcium flux fluo-8, FDSS agonist mode. activation, % at 2 µM. actives 0.18% (n = 360,000). AID 493084, 2011
#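 TRHR-expressing cells loaded with fluo-8 calcium dye; 23 nL library compound pin-transferred, kinetic FDSS fluorescence (Ex 480/Em 530) recorded about 180 s for agonist-induced calcium release, before a 10 nM TRH EC20 addition for potentiator mode.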
# D1 agonist = Allosteric Agonists of the Human D1 Dopamine Receptor: qHTS; HEK293 T-REx D1 cells, calcium flux, agonist mode; activation, % at 2 µM; actives 1% (n = 360,000); AID 504660, 2011
#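 Agonism was scored from calcium flux recorded over 180 s (1 read/s) after pintool compound addition, following a 10-cycle baseline. Cells were inducible force-coupled HEK293 TREx D1, plated overnight at 30 C and loaded with no-wash calcium dye.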
# D1 antag = Antagonist of Human D 1 Dopamine Receptor: qHTS. activity change, negative = inhibition, % at 10 µM. D(1A) dopamine receptor (Homo sapiens), P21728. HEK293 TREx D1 cells, calcium flux, dopamine EC80; stronger effect = lower value. actives 3.2% (n = 360,000); in the data active = activity change below about -30%
#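 Tetracycline-induced HEK293 Trex D1 cells, force-coupled to calcium, dye-loaded; compounds added and read 180 s, then EC80 dopamine added and calcium flux tracked kinetically another 180 s.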
# Numbers stand for hits; – = inactive; · = not tested or not shown. Cut-off read from the data, not from the text of the source, unless noted: active = activation above about 30%; inactive = the rest.
SMILES,D1 PAM,TRHR enhancer,TRHR agonist,D1 agonist,D1 antag
Cc1nn(C(C)C(=O)NC2CCCCC2)c(=O)c2c1sc1ccccc12 (centres undefined),–,–,–,–,-34
Cc1ccc(/C=c2\sc3n(c2=O)CN(c2ccc(Br)cc2)CN=3)o1,–,–,–,–,-38.9
CCOc1cc(-c2ccc(OC(=O)c3ccc(C)cc3)c(OC)c2)cc(=O)c2c(C)oc(C)c12,–,–,–,–,–
C=CCN1C(=O)CN=C1Nc1ccc(F)cc1,–,–,–,–,–
Cc1c(/C=C(\C#N)C(=O)Nc2cccc(Cl)c2)c2ccccc2n1Cc1ccccc1,–,–,–,32,–
Cc1nc2ccccc2c2nc(N)nn12,–,–,–,–,-55.5
Cc1cc(Cl)ccc1OC(C)C(=O)NN=C1CCCCCC1 (centres undefined),·,–,–,–,-31
C=CCn1cc(CN2CCC(C(=O)Nc3cccc(-c4cccc(F)c4)c3)CC2)c(C)n1,–,–,–,–,-39
Cc1ccc(S(=O)(=O)Nc2c(C)n(C)n(-c3ccccc3)c2=O)cc1C(=O)NCc1ccccn1,–,–,–,–,-34
CN(C)/C=C1\C=C2C(=O)c3ccccc3N2C1=O,–,31,249,335,-62
C#CCOCCOCCOCCNc1nc(N2CCN(C(=O)CCCCCCCCCCNC(=O)[C@H]([C@@H](C)CC)n3cc(CCCCCN)nn3)CC2)nc(N2CCN(C(=O)CCCCCCCCCCNC(=O)[C@@H]([C@H](C)O)n3cc(C)nn3)CC2)n1,55.0,–,–,156.0,–
Nc1cccc(N2C(=O)c3cccc4c(N)ccc(c34)C2=O)c1,–,–,127,156,–
N#Cc1c(C(F)(F)F)cc(-c2cccs2)nc1SCC(=O)Nc1cccc(Cl)c1,–,–,–,47.2,–
CCN(CC)S(=O)(=O)c1cccc(-c2n[nH]c(=S)n2/N=C/c2ccc(OC(F)F)cc2)c1,–,–,–,–,-83
CCn1c2c(c(=O)n3ncc(C(=O)Nc4ccc(OC(F)(F)F)cc4)c13)CN(Cc1ccc(OC)cc1)CC2,–,–,–,–,–
COC(=O)c1nn(-c2cccc(C(F)(F)F)c2)c(=O)cc1Sc1ccccn1,–,39,–,–,–
CCCOc1ccc(Br)cc1CSC(=N)N,–,–,–,48.8,–
O=C(NCc1ccc(F)cc1)c1ccc2c(O)c(S(=O)(=O)c3ccccc3)c(=O)[nH]c2c1,–,–,–,–,–
CCOc1ccc(-c2nonc2NC(=O)c2oc3cc(C)ccc3c2C)cc1,–,–,–,–,–
O=C(Nc1cc(Cl)cc(Cl)c1)c1coc(=O)c(Br)c1,–,–,–,37.0,-46.0
O=C(c1ccc(O)cc1)c1ccc(O)cc1O,–,–,–,–,–
Cc1ccc(C(=O)OCC(=O)Nc2ccc3c(c2)OCO3)cc1S(=O)(=O)N1CCOCC1,–,–,–,–,-77
Cn1c(NC(=O)c2cc(-c3ccc4c(c3)OCO4)nc3ccccc23)cc(=O)n(C)c1=O,–,–,–,–,-30.5
CCOc1ccc(-c2cc3nc(C4CCN(C(=O)OC(C)(C)C)CC4)c(C(=O)Nc4ccc(C)cc4C)cn3n2)cc1,–,–,–,–,–
COC(=O)COc1ccc(Oc2nc(NC(C)(C)C)nc(N3CCOCC3)n2)nn1,–,–,–,–,–
SMILES,D1 PAM,TRHR enhancer,TRHR agonist,D1 agonist,D1 antag
N#C/C(=C\c1ccccn1)c1nc2ccccc2s1,–,–,45,148,–
COc1ccc(N2CC(NC(=O)c3c(F)cccc3Cl)CC2=O)cc1OC (centres undefined),–,–,–,–,·
CCOc1ccccc1C(=O)Nc1ccc2nc3c(c(Nc4ccc(OC)c(OC)c4)c2c1)CCCC3,–,–,–,–,–
COc1ccc(Nc2nc(NN)nc(Nc3ccc(OC)cc3)n2)cc1,–,–,–,–,-31
O=C(Nc1ccccc1C(F)(F)F)NC1CCCCC1,–,–,–,–,–
Cc1cc(NC(=O)CCc2ccc(C)o2)no1,–,–,–,–,-41.8
COc1ccc(NS(=O)(=O)c2ccc(C(=O)N(C)Cc3cccs3)cc2)cc1,–,–,–,59.6,-34.8
CCc1ccc(C2CC(=O)c3c([nH]c(C(=O)OC4CCCC4)c3C)C2)cc1 (centres undefined),–,–,–,–,–
Cc1cccc(-n2c(Cc3ccccc3)n[nH]c2=S)c1,–,–,–,–,-40.3
S=C(NCC1CCCO1)Nc1ccc(Nc2ccccc2)cc1 (centres undefined),–,–,–,–,-34
CCCN(C(=O)c1cc2c(=O)n(CC)c3ccccc3c2s1)c1ccccc1F,–,–,–,–,–
COC(=O)N/N=C/c1cccs1,–,–,–,–,-32
O=C(CC(c1ccccc1)c1ccccc1O)NCCN1CCOCC1 (centres undefined),–,–,–,–,-53
CCn1cc(C(=O)NCCc2ccc(C)cc2)c(=O)c2cc(S(=O)(=O)N3CCc4ccccc4C3)ccc21,–,–,–,–,–
CC(Oc1ccc(Cl)cc1)C(=O)NNC(=S)NC(=O)c1ccco1 (centres undefined),–,–,–,44,–
COC(=O)c1ccccc1NS(=O)(=O)c1ccc(NC(C)=O)cc1,–,–,–,–,–
N#C/C(=C/c1ccc(-c2ccc(S(N)(=O)=O)cc2)o1)c1nc2ccccc2s1,–,–,93,265,–
O=C(O)CCCN1C(=O)/C(=C/c2cn(-c3ccccc3)nc2-c2cccs2)SC1=S,–,–,–,50.6,-36.6
O=C(N1CCOCC1)C12CC3CC(C1)CC(C(=O)N1CCOCC1)(C3)C2,–,–,–,–,–
CCc1ccc2c(c1)C(c1ccc([N+](=O)[O-])cc1)=NNC(c1ccc(F)cc1)=N2,–,–,–,–,-40
CCCCOc1ccc(C(=O)N2CCCC2)cc1,–,–,–,–,–
O=C(Nc1ccc2c(c1)CCCN2C(=O)c1cccs1)c1ccc(F)c(F)c1,–,–,–,–,–
COc1ccccc1NC(=O)C1(C)Cc2ccccc2C(=O)O1 (centres undefined),–,–,–,–,–
Cc1ccc(NC(=O)C2(C)Cc3ccccc3C(=O)O2)c(C)c1 (centres undefined),–,50,–,–,–
Cc1cc(C)cc(NC(=O)c2cnn(-c3ccc(C)c(C)c3)c2C2CCNCC2)c1,–,–,–,–,–
SMILES,D1 PAM,TRHR enhancer,TRHR agonist,D1 agonist,D1 antag
COc1ccccc1Cn1c(SCC(=O)C(C)(C)C)nc2ccccc2c1=O,–,–,–,–,–
CCOc1cccc(C2c3c(oc4ccc(F)cc4c3=O)C(=O)N2CCOC)c1 (centres undefined),–,–,–,–,–
Cc1cc2c(c(=O)n1Cc1cccnc1)C(c1ccccc1)C(C#N)=C(N)O2 (centres undefined),–,–,–,–,–
O=c1cc(-c2c(F)c(F)c(F)c(F)c2F)oc2ccccc12,–,–,–,–,–
CC(C)N(Cc1nc(-c2ccccc2)no1)C(=O)CN1C(=O)c2ccccc2C1=O,–,–,–,–,–
O=C(CC1C(=O)N(c2ccccc2)C(=O)N1Cc1ccco1)Nc1ccccc1 (centres undefined),–,–,–,–,-44
